Screening data from PubChem BioAssay.
Shown are actives, neighbours in structure and some others; about 8.7% of the full set was active somewhere.
Pf growth 96h: inhibits malaria parasite growth, 96 h | P. falciparum luciferase reporter growth, 96 h | Potency, µM (series often up to 28.7 µM), usual class: inhibitors | hit rate 6.9% among 320,000 | AID 504834
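Cell-based qHTS: luciferase-tagged P. falciparum in erythrocytes (2% hematocrit, 0.05% parasitemia final) incubated with compounds for 96 hours, 37 C, 5% CO2; luciferase detection reagent then added and luminescence measured.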
Vaccinia Venus: vaccinia inhibition (Venus reporter) | Vaccinia virus Venus reporter expression, fluorescence | Potency, µM (titrated, usually from 36.5 µM), most hits filed as inhibitors | hit rate 0.46% among 330,000 | AID 720580; calls by dose curve; tested in A549 cells; note: nearly all actives have a fitted effect of over 30% in size
Pf growth 48h: inhibits P. falciparum growth in the first generation, 48 h; P. falciparum luciferase growth in erythrocytes, 48 h; Potency, µM (highest dose often 28.7 µM), actives largely listed as inhibitors; hit rate 5.9% among 310,000
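Firefly luciferase activity from engineered P. falciparum reports growth; inhibitors lower the luminescent signal. Cultures contained 2% hematocrit erythrocytes at 0.1% final parasitemia.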
VACV mCherry inh: inhibitors of vaccinia virus infection (mCherry reporter signal) | Vaccinia virus mCherry reporter infection, fluorescence | Potency, µM (titrated, usually from 36.5 µM), hits mostly inhibitors | hit rate 0.63% among 310,000 | AID 720579; calls by dose curve; tested in A549 cells; note: nearly all actives have a fitted effect of over 35% in size
AMA1-RON2 inh: AMA1-RON2 (P. falciparum) interaction inhibition | AlphaScreen AMA1-biotinylated RON2 peptide binding | Potency, µM (top dose mostly 58.2 µM), most hits filed as inhibitors | hit rate 0.2% among 360,000 | AID 720542; note: nearly all actives have a fitted effect of over 45% in size
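AMA1 (3D7) with his tag at 25 nM final met compounds first, then biotinylated RON2 peptide at 25 nM; detection used donor plus acceptor beads, 10 µg/mL apiece, read by AlphaScreen after 30 min at room temperature.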
Hits are given with their value; - = inactive; ? = inconclusive; . = no result given; [ ] = remark or other dose. Unless noted, calls come from the whole dose curve; as a rule, active = well fitted curve in the direction sought with a large enough effect; inconclusive = small, poorly fitted or top-dose-only effect, or another doubt; inactive = no such curve, though single readings can be large; an effect the other way counts as inactive or inconclusive.

SMILES | Pf growth 96h | Vaccinia Venus | Pf growth 48h | VACV mCherry inh | AMA1-RON2 inh
O=C(Nc1nccs1)c1cc2sccc2n1Cc1ccc(F)cc1 | -[5.75 µM] | - | 13.1µM | - | -
Cn1nnnc1NN=Cc1ccccc1 | . | - | . | - | -
Cc1oc(C(C)(C)C)cc1-c1cc(NC(=O)c2ccc([N+](=O)[O-])cc2)n[nH]1 | 2.3µM | -[7.34 µM] | 1.9µM | -[7.34 µM] | -
Cc1ccc(S(=O)(=O)N2CCN(S(C)(=O)=O)C2)cc1 | 13.1µM | - | - | - | -
CCOC(=O)c1sc2nc(C)nc(SC(C)C(=O)N(C)c3ccccc3)c2c1C (stereo not drawn) | 9.28µM | - | 11.7µM | - | -
COc1cc(Br)cc(/C=N/NC(=O)Cc2ccc(C(F)(F)F)cc2[N+](=O)[O-])c1O | ? | 13µM | ? | 20µM | -
O=C(CSc1nnc(CNC(=O)c2c(F)cccc2Cl)o1)Nc1ccccc1F | . | - | . | - | .
COc1ccccc1CNC(=O)CCCn1nc(C)c2c(C)n(-c3ccccc3)nc2c1=O | 11.7µM | . | - | . | -
Cc1ccc2c(CN3CCN(S(=O)(=O)c4ccc(Cl)cc4)CC3)cc(=O)oc2c1C | ? | - | 4.15µM | - | -
Cc1ccc(NC(=O)CSc2nc3ccccc3n2CC(=O)N(C)C2CCCCC2)cc1C | . | - | . | - | .
COc1cccc(CNC(=O)CNS(=O)(=O)c2ccc3nc(C)sc3c2)c1 | . | - | . | - | .
O=C(C[n+]1cccc(Br)c1)c1ccc(Br)cc1 | . | - | . | - | .
Cc1ccccc1-c1cc2nc(C)c(Cl)c(=O)n2[nH]1 | . | - | . | - | -
CCOC(=O)Cn1c(=O)oc2cc(S(=O)(=O)NC(C)c3ccccc3)ccc21 (stereo not drawn) | 8.3µM | - | . | - | -
COC(=O)c1ccccc1-c1cc(C)cc2c1OC(CNC(=O)C1CCCO1)C2 (stereo not drawn) | . | - | . | - | .
O=C1NC(=O)c2cc(Br)cc3cccc1c23 | - | - | - | - | -
CCCNC(=O)c1nnsc1S(=O)(=O)c1ccc(Cl)cc1 | - | 12.6µM | - | ? | -
COC(=O)N1C/C=C\C(c2ccc(OC)cc2)N(Cc2ccc(F)cc2)C(=O)C1 (stereo not drawn) | ? | - | ? | - | -
Cc1ccc(-c2n[nH]c(=S)n2/N=C/c2ccc(C)s2)cc1 | 12µM | - | 12µM | . | -
COc1ccc(NC(=O)CN(C)C(=O)c2ccc(-c3ccccc3Cl)o2)cc1 | 0.33µM | - | 0.37µM | - | -
O=C1c2ccccc2S(=O)(=O)c2cc(C(=O)N3CCC(C(=O)N4CCCCC4)CC3)ccc21 | . | 1.4µM | . | ? | -
c1ccc(CSc2nnc(-c3ccccc3)c(-c3ccccc3)n2)cc1 | . | - | . | - | -
COC(=O)c1ccccc1NC(=O)N1CCN(c2ccc(F)cc2)CC1 | 4.1µM | . | - | . | -
C/C(CCc1oc2c(Br)cc(Br)cc2c1-c1ccc(C)o1)=N\O | - | - | ? | - | 3.8µM
CC1CCN(C(=O)CSc2nc(N)c3c4c(sc3n2)CN(C)CC4)CC1 | 0.828µM | - | 2.33µM | . | -
SMILES | Pf growth 96h | Vaccinia Venus | Pf growth 48h | VACV mCherry inh | AMA1-RON2 inh
CCCc1cc(=O)[nH]c2nnc(SCC(=O)Nc3cccc(C)c3)n12 | . | - | . | - | .
CCOC(=O)Cn1c(=O)oc2cc(S(=O)(=O)N3CCN(c4ccccc4F)CC3)ccc21 | . | - | . | - | .
O=C1C2=C(Nc3ccccc3SC2c2ccccc2C(F)(F)F)c2ccccc21 (stereo not drawn) | . | - | . | ? | .
CC(Nc1ccc(S(=O)(=O)N2CCN(C)CC2)cc1[N+](=O)[O-])c1ccccc1 (stereo not drawn) | ? | - | ? | - | -
CCc1c(C)sc2c1CCN(Cc1cccc(F)c1)C2c1ccccc1 (stereo not drawn) | . | - | . | - | .
CCOc1ccc(S(=O)(=O)NC(C)(C)C)cc1-c1nc2c(C(C)(C)C)nn(C)c2c(=O)[nH]1 | - | ? | 4.65µM | ? | -
Cc1cccc(CN2C[C@H](Sc3ccccn3)C[C@H]2C(=O)Nc2ccc3sc(C)nc3c2)c1 | . | - | . | - | .
COC(=O)c1cc(NC(=O)Cn2nc(-c3ccc(C)c(C)c3)ccc2=O)cc(C(=O)OC)c1 | . | - | . | ? | .
NC(=S)N=Nc1c(O)[nH]c2c(Cl)cc(Cl)cc12 | . | ? | . | ? | -
CCc1cnc2c(c1SCC(=O)Nc1cc(Cl)ccc1OC)c(=O)n(C)c(=O)n2C | . | - | . | - | .
O=C(CSc1nccn1Cc1ccccc1)NCc1ccco1 | . | - | . | - | .
O=C(O)c1cc(O)c(O)c(O)c1 | 8.49µM | ? | ? | ? | .
Cc1ccc(C)c(CN2C(=O)c3ccccc3S(=O)(=O)c3ccc(C(=O)Nc4cc(F)ccc4F)cc32)c1 | . | - | . | - | .
Cc1c(C(=O)NCc2ccc(F)cc2)c(-c2ccccc2)nn1-c1ccccc1 | 5.86µM | - | . | - | -
Cc1cc(C)cc(NC(=O)CCCn2nc(C)c3c(C)n(-c4ccccc4)nc3c2=O)c1 | 13.1µM | - | - | - | -
COc1ccc(C2=NN(C(=O)CSc3ncccn3)C(c3ccc(C)cc3)C2)cc1 (stereo not drawn) | ? | ? | ? | ? | -
O=C1Cc2c([nH]c3ccc([N+](=O)[O-])cc23)-c2ccccc2N1 | . | ? | . | 1.3µM | -
O=C(O)CCn1ccc2cc(S(=O)(=O)N3CCCCC3)ccc21 | . | - | . | - | .
COc1ccccc1NS(=O)(=O)c1cc(NC(=O)c2ccccc2F)ccc1N1CCOCC1 | 9.3µM | - | - | - | -
Cc1cc(C)cc(NC(=O)CCCN2C(=O)C(c3ccccc3)Oc3cccnc32)c1 (stereo not drawn) | 3.7µM | . | ? | . | -
CC(=O)c1c(C)[nH]c(C(=O)Nc2cc(S(=O)(=O)N3CCCCC3)ccc2C)c1C | 13µM | . | 13µM | . | -
Cn1cccc1Cc1nnc(SCC(=O)Nc2ccc(F)cc2)n1-c1ccc(F)cc1 | - | - | ? | - | -
COc1ccc(Cn2c3ccc(OC)cc3c3nc4ccccc4nc32)cc1 | - | - | - | - | -[11.6 µM]
COc1cc2c(cc1OC)C(C(=O)Nc1ccc3c(c1)OCCO3)C(c1cccnc1)N(C)C2=O (stereo not drawn) | ? | - | 7.38µM | - | -
